PubChem BioAssay AID651687 (Broad Institute, 2012)
Among all 350,000 compounds or so, about 600 (0.17%) were called active. The entries come from a sample that favours actives as a whole. Values without a mark were called inactive.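 Rule for the calls: active = every replicate shows inhibition of at least 40%; inconclusive = mean inhibition at least 40% but some replicate below; inactive = the rest.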

Assay: compounds lowering acetylated PGC1a in cells – cell-based, U2OS, AlphaScreen, inhibitor mode, primary screen (AID 651687);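 note: 0% = neutral control wells and 100% = positive control wells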
Conditions: U2OS PGC1a acetylation, AlphaScreen anti-acetyl-lysine; at 15.6 µM; active compounds read high

| Compound | inhibition |
| --- | --- |
| CCOC(=O)c1cccc(C2=C(CNC(=O)c3ccncc3)[C@H]3CC[C@@H](C2)N3Cc2ccccc2)c1 | -1.43% |
| OC[C@@H]1[C@H]2c3ccccc3NC[C@H]2N1Cc1cccnc1 | 3.98% |
| c1ccc(C(CN2CCCCC2)c2ccccc2)cc1 | 40.7% (active) |
| O=C(Cc1cccnc1)N1CCCCN2[C@@H](CO)[C@H](c3ccc(C#CC4CCCC4)cc3)[C@@H]2C1 | -10.8% |
| O=c1[nH]c2ccccc2n1C1CCN(C(c2ccccc2)c2nnnn2Cc2ccccc2)CC1 (stereo not given) | 10.6% |
| N#Cc1cccc(-c2ccc([C@H]3[C@@H](CO)N4CCCCN(C(=O)Cc5cccnc5)C[C@@H]34)cc2)c1 | -1.39% |
| COC1C(O)C(C)OC(OC2CCC3(C=O)C(CCC4C3CCC3(C)C(C5=CC(=O)OC5)CCC43O)C2)C1O (stereo not given) | 82.1% (active) |
| COC(=O)C1=C(c2ccc(OCc3ccccc3)cc2)C[C@@H]2CC[C@H]1N2C(=O)NCc1cccc(F)c1 | -39.8% |
| O=C(Cc1ccncc1)N1CCCCN2[C@H](CO)[C@@H](c3ccc(C#CC4(O)CCCC4)cc3)[C@H]2C1 | -7.38% |
| O=C(c1ccccc1)C(O)(CN1CCCCC1)c1ccccc1 (stereo not given) | -2.16% |
| COC(=O)C(c1ccccc1)N1CCCCCC1 (stereo not given) | 5.94% |
| CCC(C)(O)C(=O)OC1C(=O)OC2CC3C(C)=CC(=O)C(O)C3(C)C3C4(O)OCC23C1C(C)C4O (stereo not given) | 80% (active) |
| O=C(NCC1=C(c2ccc3ccccc3c2)C[C@@H]2CC[C@H]1N2Cc1ccco1)c1cccs1 | -0.267% |
| O=C(Cc1ccncc1)N1CCCCN2[C@@H](CO)[C@H](c3ccc(-c4ccncc4)cc3)[C@@H]2C1 | 1.83% |
| COC(=O)C[C@@H]1CC[C@@H]2NC[C@@H](O)COC[C@H]2O1 | -2.11% |
